Source: PubChem BioAssay (several laboratories)
The list is not random: actives were taken first. Their share in the collection is about 4%.
GDH-TPI counter – inhibits GDH-TPI coupling enzymes, artifact for Mtb FBA screen; inhibition, % at 4.8 µM; 1.2% of 360,000 active; GDH-TPI coupled enzyme counterscreen, NADH absorbance; in the data active = inhibition above about 30%;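 also: 0% = DMSO wells and 100% = wells lacking the enzyme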
Mtb FBA inh – Mtb fructose-bisphosphate aldolase inhibition; 2.3% of 360,000 active; inhibition, % at 1 µM; purified M. tuberculosis FBA, fluorescence read-out; P9WQA3; in the data active = inhibition above about 27%;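 also: 0% = vehicle and 100% = reference inhibitor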
Mtb betalactam – beta-lactam sensitization of Mtb H37Rv; inhibition, % at 25 µM; M. tuberculosis H37Rv growth with meropenem, percent inhibition; AID 434955; 0.27% of 330,000 active;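 also: growth measured after seven days incubation then overnight dye step; 0% = bacteria only wells and 100% = bacteria with antibiotic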
RecA splice inh – inhibitors of M. tuberculosis RecA intein splicing; 0.75% of 290,000 active; AID 2221; inhibition, % (test concentration not listed); cell-free RecA intein splicing, fluorescence; P9WHJ3; in the data active = inhibition above about 30%; inconclusive = no clear call, values can overlap the other calls;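 also: 0% = vehicle wells and 100% = reference inhibitor control wells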
Target sequence (P9WHJ3 whole entry, looked up, canonical isoform): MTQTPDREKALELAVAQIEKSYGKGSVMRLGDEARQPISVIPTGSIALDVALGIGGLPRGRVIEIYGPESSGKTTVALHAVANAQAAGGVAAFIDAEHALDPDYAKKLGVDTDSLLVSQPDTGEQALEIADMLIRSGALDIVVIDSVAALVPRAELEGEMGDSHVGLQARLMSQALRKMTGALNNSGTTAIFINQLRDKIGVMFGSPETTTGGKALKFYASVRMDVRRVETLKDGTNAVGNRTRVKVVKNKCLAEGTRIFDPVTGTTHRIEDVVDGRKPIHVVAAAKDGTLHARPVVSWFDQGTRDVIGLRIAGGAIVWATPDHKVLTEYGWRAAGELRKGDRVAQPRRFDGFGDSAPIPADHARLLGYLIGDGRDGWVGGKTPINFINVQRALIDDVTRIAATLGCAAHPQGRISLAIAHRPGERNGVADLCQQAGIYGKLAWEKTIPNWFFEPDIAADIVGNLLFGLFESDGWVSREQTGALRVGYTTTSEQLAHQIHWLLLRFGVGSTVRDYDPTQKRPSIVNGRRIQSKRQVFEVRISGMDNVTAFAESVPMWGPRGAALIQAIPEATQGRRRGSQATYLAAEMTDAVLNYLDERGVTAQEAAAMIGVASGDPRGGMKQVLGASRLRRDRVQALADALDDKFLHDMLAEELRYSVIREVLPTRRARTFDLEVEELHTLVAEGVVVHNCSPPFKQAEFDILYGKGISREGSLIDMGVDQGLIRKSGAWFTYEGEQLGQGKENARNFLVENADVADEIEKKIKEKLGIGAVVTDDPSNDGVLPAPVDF
Rv3671c protease – Rv3671c (M. tuberculosis) protease inhibition; P9WHR9; inhibition, % at 5.96 µM; 0.048% of 320,000 active; AID 2606; in the data active = inhibition above about 38%;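 also: extracellular domain of Rv3671c used as enzyme; 0% = enzyme with DMSO and 100% = no enzyme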
Mtb UGM inh – inhibitors of M. tuberculosis UDP-galactopyranose mutase; P9WIQ1; purified UGM, fluorescence polarization probe displacement; inhibition, % at 10 µM; 0.06% of 320,000 active; AID 504406; in the data active = inhibition above about 10%, passing the limit was not always enough; inconclusive = no clear call, values can overlap the other calls
GFP chromo cs – counter-screen GFP chromophore formation inhibition. shares compounds with RecA splice inh. cell-free GFP chromophore formation, fluorescence. EC50, µM. 83% of 2,100 active
* hit, by the source's call; u = inconclusive; x = not tested or not shown. Unless noted, no rule for the calls is given here.

SMILES	GDH-TPI counter	Mtb FBA inh	Mtb betalactam	RecA splice inh	Rv3671c protease	Mtb UGM inh	GFP chromo cs
COc1ccc(C)cc1NC(=O)CO/N=C(\N)CC(=O)Nc1ccccc1OC	0	-4	-9	x	0	-1	x
CC(=O)c1cccc2c(O)c(C3=Nc4ccccc4C3=O)[nH]c12	21	6	91	41*	-4	-1	4.6*
C=CCc1cccc2cc(C(=O)NCCOC)c(=O)oc12	29	13	-3	0	3	-1	x
O=C(OCN1C(=O)c2ccccc2C1=O)c1cccc(S(=O)(=O)N2CCOCC2)c1	-8	-1	-7	4	-2	-2	x
CCn1c2ccccc2c2cc(C3C(C#N)=C(N)Oc4n[nH]c(COC)c43)ccc21 (stereo not drawn)	12	3	6	77*	-5	1	10*
Cn1c(=O)c(C(=O)NNC(=O)c2ccc(Br)cc2)c(O)c2ccccc21	-2	2	100	2	1	-1	x
COc1ccc(N(C(C)C(=O)N/N=C(\C)C(C)(C)C)S(C)(=O)=O)cc1 (stereo not drawn)	-5	7	1	1	3	3	x
O=C(NCCCn1ccnc1)C(Cc1ccccc1)N1C(=O)c2ccccc2C1=O (stereo not drawn)	4	0	-4	2	-3	1	x
COc1cc(-c2[nH]nc3c2C(c2ccco2)C(C#N)=C(N)O3)cc(OC)c1OC (stereo not drawn)	8	-2	-8	79*	-1	-5	9.1*
N#CC1=C(N)Oc2n[nH]c(-c3ccc(F)cc3)c2C1c1cccc(OC(=O)N2CCOCC2)c1 (stereo not drawn)	7	-1	-3	80*	-9	2	11*
CC1=NNC(=O)/C1=C\c1cn(-c2ccccc2)nc1-c1cccs1	16	-1	98	97*	-10	-1	2.8*
Cc1ccc(C)c(N(CC(=O)NCc2ccc3c(c2)OCO3)C(=O)CCC(=O)Nc2ccccn2)c1	-3	10	-10	7	8	-1	x
CN(CC(=O)Nc1ccc(F)c(F)c1F)C(=O)c1ccc(N2CCCC2=O)cc1	9	2	-2	x	-3	0	x
COC(=O)c1cccc(NC(=O)Cn2nnc3ccccc32)c1	6	-2	-9	5	4	-2	x
N#CC(c1ccccc1)c1cnccn1 (stereo not drawn)	-14	2	0	33*	-1	1	>38
O=C(N/N=C/c1coc2ccc(Cl)cc2c1=O)c1ccc(O)cc1	-2	-1	-6	38*	x	3	32*
COc1ccc(N(C(=O)c2ccco2)S(=O)(=O)c2cccs2)cc1	7	3	8	33*	-2	-1	>38
Cc1ccc2[nH]c3c(c2c1)CN(C(=O)CN1CCSCC1)CC3	x	x	x	61*	x	x	0.19*
CC1=NN(c2ccc(Cl)c(C(=O)O)c2)C(=O)C1	-1	-2	-2	95*	-210	3	5.6*
CC(=O)Nc1ccc(N(C(=O)c2ccco2)C(C(=O)NC2CCCC2)c2ccc(N(C)C)cc2)cc1 (stereo not drawn)	-10	-1	3	-1	3	2	x
COc1ccc(NC(=S)Nc2cc(C(F)(F)F)ccc2F)cc1	0	1	-3	-1	3	0	x
CCCCN1C(=O)C(=O)N(CC(=O)N2N=C3/C(=C/c4ccco4)CCCC3C2c2ccco2)C1=O (stereo not drawn)	5	-2	0	0	0	0	x
COc1ccc(-c2[nH]nc3c2C(c2ccccc2OC(=O)N2CCOCC2)C(C#N)=C(N)O3)cc1 (stereo not drawn)	-7	0	-4	71*	-2	-3	21*
COc1cccc(-c2[nH]nc3c2C(c2ccoc2)C(C#N)=C(N)O3)c1 (stereo not drawn)	27	3	-5	82*	-6	2	9.8*
O=C(CCS(=O)(=O)c1cccc2nonc12)N1CC(=O)N(CCc2ccccc2)C(=O)C1	1	-7	1	-1	0	3	x
SMILES	GDH-TPI counter	Mtb FBA inh	Mtb betalactam	RecA splice inh	Rv3671c protease	Mtb UGM inh	GFP chromo cs
O=C(CCl)Nc1cccc(S(=O)(=O)N2CCCCCC2)c1	8	-1	99	44*	-8	2	33*
Cc1[nH]c2ccc(F)cc2c1CCN(Cc1cccnc1)C(=S)Nc1ccc(F)cc1	-3	0	19	40*	18	-5	>38
Cc1c(C)c2ccc(OCC(=O)N3CCN(c4ccccc4)CC3)cc2oc1=O	9	3	4	-1	1	3	x
CCc1cccc(NC(=O)CSCc2cc(=O)[nH][nH]2)c1	9	1	-17	81*	-9	2	12*
COc1ccc(C2C(C#N)=C(N)Oc3n[nH]c(C)c32)cc1Cn1nnc2ccccc21 (stereo not drawn)	5	0	8	61*	-4	-4	13*
Cc1ccc2nc(/C(C#N)=C\c3ccc([N+](=O)[O-])o3)[nH]c2c1	8	-5	100	34*	-16	1	8.4*
CC1=CC(C)(C)N2C(=O)C3(NCCc4c3[nH]c3ccccc43)c3cc(C)cc1c32 (stereo not drawn)	11	-3	-5	6	2	0	x
CS(=O)(=O)c1nc([N+](=O)[O-])nn1CCCc1ccccc1	5	-2	67	51*	-2	-1	26*
CCCCCCCCCCCC(=O)c1c(O)cccc1O	15	4	-5	x	-8	2	x
COC(=O)C1=C(c2c(C)noc2C)C[C@@H]2CC[C@H]1N2C(=O)NCCOc1ccc(OC)cc1	4	1	-8	x	3	0	x
CCN(C(=O)COC(=O)c1ccc(F)c(S(=O)(=O)N2CCOCC2)c1)C1CCS(=O)(=O)C1 (stereo not drawn)	-5	1	-12	0	3	0	x
COc1ccc(C(=O)N/N=C\c2coc3ccc(Cl)cc3c2=O)cc1	9	0	-4	37*	-12	-3	38*
CCOc1ccccc1C(O)C1=CC(=O)c2ccccc2C1=O (stereo not drawn)	0	5	x	x	x	x	x
CCN(CC)CCCNC(=O)c1ccc2c(SCC(=O)O)c3c(nc2c1)CCC3	x	x	-2	3	1	1	x
Cn1c(N)c(C(=O)COC(=O)c2ccc(Cl)c(S(=O)(=O)N3CCCCC3)c2)c(=O)n(C)c1=O	9	3	1	-5	6	1	x
O=C1c2ccccc2C(=O)c2c1oc(C(F)(F)F)c2C(=O)c1ccccc1	-1	-2	6	39*	-38	1	>38
CN(C)C=Nc1ccc(Cl)c(Cl)c1	2	1	33	6	-29	2	x
COc1cccc(C(NC(C)=O)c2nc(-c3ccoc3)cs2)c1 (stereo not drawn)	3	-5	x	x	x	x	x
COc1ccc(/C=C2/C(=O)N(c3ccccc3)N=C2C)cc1OC	0	-1	6	43*	x	0	9*
CCOC(=O)c1c(NC(=O)/C=C/C(=O)O)sc(C)c1-c1ccc(C)c(C)c1	14	1	-5	78*	-4	1	14*
Cc1ccc(OCCCCCN2CCOCC2)c(Cl)c1	-4	2	-2	2	5	3	x
CC1=NN(c2ccc(C)cc2C)C(=O)C1C(c1ccccc1)C1C(=O)N(c2ccc(C)cc2C)N=C1C (stereo not drawn)	4	-1	-8	90*	-37	2	1.1*
Cc1oc2c(c1C(=O)NCc1cccnc1)C(=O)c1ccccc1C2=O	x	x	100	75*	-43	1	0.62*
